Test [1] is described as follows: Her2 expression decrease, cell viability multiplex – SKBR3 breast tumor cells, AlphaScreen, ATP viability, primary screen (AID 461;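 active = Her2 level under about 52% in both replicate screens, with viability over 70% of control, limit read from the data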;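 for Her2 level: lower value means less Her2 protein in the cells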;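 for viability: percent of carrier control wells set as 100% viability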). Conditions: SKBR3 Her2 protein level, 18-24 h, measured here: SKBR3 viability, ATP luminescence, at 10 µM. On the technique in general: Alpha assays give light when donor and acceptor beads are brought close together.
Test [2] concerns the target Receptor tyrosine-protein kinase erbB-2 (Homo sapiens) (UniProt P04626). The test is described as above. Conditions: 18-24 h, at 10 µM, stronger effect = lower value.
The nature of test [3]: reduced viability of SK-BR-3 breast cancer cells – cell-based, 24 h, human, pilot screen (AID 572;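 active = viability at or below 10% of carrier control in both of two separate runs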;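 note: compound exposure lasted between 18 and 24 h rather than exactly 24 h; 100% = carrier-treated control wells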). Conditions: SK-BR-3 viability, CellTiter-Glo luminescence, at 10 µM, stronger effect = lower value.
A short description of test [4]: HUVEC growth inhibition – cell-based, human, primary screen (AID 575;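 active = viability at or below 30% in both replicate assays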;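 note: 100% = median of untreated cell wells with 0.1% DMSO on each plate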). Particulars: HUVEC proliferation, CellTiter-Glo luminescence, 72 h; at 10 µM; stronger effect = lower value.
A short description of test [5]: H69AR cell proliferation blockers – human, duplicate replicates, primary screen (AID 580;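 active = viability at or under a set limit in both replicates, limit being median viability minus 3 SD, cut at about 48% in these data, passing the limit was not always enough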;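 note: 100% = mean luminescence of untreated wells and 0% = no signal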). Particulars: H69AR lung tumor cells viability, ATP luminescence, 72 h; at 10 µM; stronger effect = lower value.
The nature of test [6]: MRP1 drug-resistance reversers in H69AR cells – cell-based, doxorubicin co-treatment, pilot screen (AID 601;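 active = viability loss from added drug above about 55%, and viability with drug at most 40%, in both replicates, limit read from the data, passing the limit was not always enough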). Particulars: CellTiter-Glo, 72 h, at 10 µM; for differential viability (reversal): stronger effect = higher value. In general terms: Cellular ATP, detected with luciferase, serves as a proxy for viable cell number.
The nature of test [7]: yeast transport mutant growth inhibition pilot in 384-well plates, post-Golgi transport modulator project (AID 636; in the data active = inhibition above about 31%). Particulars: absorbance 615 nm, about 18 h, stronger effect = higher value.
The nature of test [8]: growth suppression of yeast trafficking mutant, preliminary HTS, modulators of trafficking downstream of Golgi apparatus project, 1536-format plate, OD 615 nm (AID 637; in the data active = inhibition above about 30%). Conditions: yeast transport mutant growth, absorbance 615 nm, 18 h; stronger effect = higher value.
Test [9] can be described thus: S. cerevisiae growth inhibition in permissive medium (OD615), pilot counter-assay for S. cerevisiae lifespan shortening project, permissive growth control (AID 705;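 active = growth inhibition above 25% in both replicates, a cutoff set 3 SD above the mean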). Conditions: OD615, 24 h, at 10 µM, stronger effect = higher value.
Test [10] in a line: S. cerevisiae growth inhibition in restrictive medium, OD615, pilot screen, restrictive growth control, yeast lifespan reduction project (AID 706;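 active = growth inhibition above a set limit, 3 SD over mean compound inhibition, in both replicates, cut at about 43% in these data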;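 note: modified DeaD lifespan yeast strain shifted to restrictive glucose medium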). Particulars: OD615, 48 h, at 10 µM, stronger effect = higher value.
A short description of test [11]: doxorubicin toxicity protection in MRP-1 cells – H69AR cells, CellTiter-Glo, duplicate, MRP-1 activator project, pilot screen (AID 807;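 active = viability increase at or above a cutoff of the median across tested compounds plus 3 SD, cut at about 8.5% in these data, passing the limit was not always enough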;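 note: compound pretreatment 18-22 h then 72 h combined with doxorubicin; 0% = doxorubicin alone and 100% = vehicle without doxorubicin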). Conditions: H69AR viability with doxorubicin, CellTiter-Glo luminescence; at 10 µM; stronger effect = higher value.
Test [12] can be described thus: viability of HCT116 without oncogenic beta-catenin – human colon tumor cells, pilot screen (AID 823;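 active = cell viability at or below a set limit in both duplicate runs, the limit being the all-compound median minus 4 SD, cut at about 23% in these data, passing the limit was not always enough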;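 note: 0% = wells killed by 20 µM Hyamine and 100% = untreated DMSO cell wells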). Conditions: HCT116 beta-catenin knockout viability, CellTiter-Glo, 60 h; at 10 µM; stronger effect = lower value.
Test [13] is described as follows: viability of PTEN-null HCT116 cells – cell-based, HCT116 clonal line, CellTiter-Glo, pilot screen (AID 824;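 active = viability at or below 27.92% in each of two runs, the all-compound median minus 4 SD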;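 note: 0% = 20 µM Hyamine control and 100% = vehicle cell control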). Conditions: HCT116 PTEN-deleted viability, 60 h, at 10 µM, stronger effect = lower value.
The nature of test [14]: RAM pathway blockade in budding yeast – dse1pr::URA3 reporter, 5-FOA selection, pilot screen (AID 869).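 Note: 0% = DMSO wells with no growth and 100% = 10 µM 1-NA-PP1 with full growth; RAM network block rescues cells from 5-FOA so hits raise OD615 growth.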 Particulars: S. cerevisiae dse1pr::URA3 5-FOA growth, OD615, 2 d; at 10 µM; stronger effect = higher value; strain carries analog-sensitive mutant Cbk1 kinase.
Test [15] is described as follows: RAM signaling pathway blockade in yeast – S. cerevisiae, Pdr1DBD-CYC8 efflux-inhibited sensitized strain, primary screen (AID 1298;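 active = RAM network inhibition above 8.4% in each of two replicates, 3 SD over the compound average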;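 note: 0% = DMSO untreated cells without growth and 100% = 10 µM 1-NA-PP1 full growth; higher means more yeast growth rescued from 5-FOA killing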). Particulars: S. cerevisiae cbk1-as DSE1-URA3 strain, 5-FOA growth OD615, 2 d; at 50 µM; stronger effect = higher value.
Where [16] appears, read: H69AR cells + 2 uM doxorubicin, measured here: viability with 2 uM doxorubicin, stronger effect = lower value.
Where [17] appears, read: H69AR cells, compound alone cytotoxicity.

Inconclusive results are not listed. Active and inactive are the calls of the source.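 Rule for the calls, unless noted: active = inhibition over a set limit, the all-compound mean plus 3 SD, in both replicate runs; inconclusive = over that limit in just one replicate run; inactive = at or under that limit in both runs.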

For orientation: viability means a read-out of living cells in per cent, often relative to untreated cells. By inhibition is commonly meant the relative decrease from the control value, in per cent.

Receptor tyrosine-protein kinase erbB-2 (Homo sapiens), sequence (P04626 whole entry, looked up): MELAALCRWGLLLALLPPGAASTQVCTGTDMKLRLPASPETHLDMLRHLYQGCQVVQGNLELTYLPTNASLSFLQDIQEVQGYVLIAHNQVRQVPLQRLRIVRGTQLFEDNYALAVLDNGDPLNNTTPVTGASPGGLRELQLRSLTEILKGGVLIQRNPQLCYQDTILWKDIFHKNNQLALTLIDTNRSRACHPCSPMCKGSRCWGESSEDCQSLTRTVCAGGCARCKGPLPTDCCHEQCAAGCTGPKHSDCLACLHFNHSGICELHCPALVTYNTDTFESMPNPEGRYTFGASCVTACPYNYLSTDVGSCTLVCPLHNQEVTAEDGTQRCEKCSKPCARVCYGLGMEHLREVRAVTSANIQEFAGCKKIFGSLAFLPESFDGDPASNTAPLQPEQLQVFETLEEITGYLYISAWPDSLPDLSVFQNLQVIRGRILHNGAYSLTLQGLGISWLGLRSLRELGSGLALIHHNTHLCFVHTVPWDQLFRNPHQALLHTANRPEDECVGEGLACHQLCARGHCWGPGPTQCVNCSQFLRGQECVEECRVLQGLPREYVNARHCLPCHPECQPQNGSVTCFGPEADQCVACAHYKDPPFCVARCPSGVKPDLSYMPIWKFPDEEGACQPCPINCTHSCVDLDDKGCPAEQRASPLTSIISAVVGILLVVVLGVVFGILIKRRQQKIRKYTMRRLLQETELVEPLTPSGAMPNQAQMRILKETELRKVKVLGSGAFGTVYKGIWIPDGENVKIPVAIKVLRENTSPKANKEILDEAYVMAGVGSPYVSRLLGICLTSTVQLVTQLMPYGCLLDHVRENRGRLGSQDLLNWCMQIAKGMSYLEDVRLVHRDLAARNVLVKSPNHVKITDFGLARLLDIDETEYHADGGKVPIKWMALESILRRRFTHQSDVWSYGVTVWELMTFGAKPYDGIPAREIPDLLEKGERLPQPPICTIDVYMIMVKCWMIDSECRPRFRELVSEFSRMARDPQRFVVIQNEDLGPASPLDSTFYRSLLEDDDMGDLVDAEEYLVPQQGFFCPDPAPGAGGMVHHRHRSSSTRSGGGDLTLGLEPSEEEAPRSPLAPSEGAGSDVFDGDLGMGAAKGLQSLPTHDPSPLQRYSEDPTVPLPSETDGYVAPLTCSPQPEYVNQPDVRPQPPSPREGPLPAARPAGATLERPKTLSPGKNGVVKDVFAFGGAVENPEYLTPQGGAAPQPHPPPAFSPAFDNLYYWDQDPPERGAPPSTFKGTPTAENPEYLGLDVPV

For `Cc1ccc(NC(=O)c2cc(-c3ccc(C)o3)nc3ccccc23)nc1`, the viability in test [1] is 80%; in test [3], 80% (inactive); in test [4] it was 73% (inactive); in [5], 4.86% (active); in [6] (setting [16]), 5.45%; in [6] (setting [17]), 4.86%. The viability in [12] was 78.6% (inactive); in test [13], 84.2% (inactive). Also, the Her2 level in test [2] is 74% (inactive). The differential viability (reversal) in [6] (H69AR cells + 2 uM doxorubicin) is -0.595% (inactive). In addition, the results for the inhibition in test [7], in test [8] and in test [14] were -7.43% (inactive), -0.82% (inactive) and 1.21% (inactive), respectively. For the same molecule, the growth inhibition in test [9] is 3.23% (inactive); in [10], -2.09% (inactive). Also, the viability increase in test [11] is -4.08% (inactive). In addition, the RAM network inhibition in [15] is 0.74% (inactive).
Regarding `Cc1cccc(N2C(=O)CC(N3CCN(c4cccc(C(F)(F)F)c4)CC3)C2=O)c1` (stereo not given), the viability is 94.5% in test [1]; 94.5% (inactive) in test [3]; 73.2% (inactive) in test [4]; 96.9% (inactive) in test [5]; 90.8% in test [6] (setting [16]); 96.9% in test [6] (setting [17]). Also, the figures for the viability in [12] and in test [13] were 97.3% (inactive) and 97.8% (inactive), respectively. The Her2 level in [2] was 74.5% (inactive). Moreover, in test [6] (H69AR cells + 2 uM doxorubicin), the differential viability (reversal) is 6.09% (inactive). The inhibition in [7] is -2.86% (inactive); in [8], -9% (inactive); in [14], 1.32% (inactive). The growth inhibition in [9] was -12.6% (inactive); in [10] it was -8.65% (inactive). Further, the viability increase in test [11] is 3.91% (inactive). Besides, the RAM network inhibition in test [15] was 5.57% (inactive).
On to `COc1cccc(C2CC(c3ccc(C)cc3)Nc3nc(N)nn32)c1` (stereo not given), for which the viability in [1] was 88%; in test [3] it was 88% (inactive); in test [4], 99.2% (inactive); in test [5], 97.9% (inactive); in test [6] (setting [16]), 93.9%; in test [6] (setting [17]), 97.9%. For the same molecule, the viability in [12] was 98.6% (inactive); in [13] it was 95.5% (inactive). Moreover, in [2], the Her2 level was 98.5% (inactive). Besides, in test [6] (H69AR cells + 2 uM doxorubicin), the differential viability (reversal) is 4.01% (inactive). In addition, the inhibition in test [7] was -0.4% (inactive); in [8], -5.9% (inactive); in test [14], 0.515% (inactive). In addition, the growth inhibition is -2.17% (inactive) in test [9] and 2.23% (inactive) in test [10]. For the same molecule, the viability increase in test [11] is 0.54% (inactive). For the same molecule, the RAM network inhibition in test [15] is -0.56% (inactive).
On to `CCOCCCNC(=O)Cn1ncc2c(=O)oc3ccccc3c21`, for which the viability is 95% in test [1]; 95% (inactive) in test [3]; 81.5% (inactive) in [4]; 90.5% (inactive) in test [5]; 93.9% in [6] (setting [16]); 90.5% in test [6] (setting [17]). Besides, the values for the viability in [12] and in test [13] were 101% (inactive) and 94.3% (inactive), respectively. Besides, the Her2 level in test [2] was 98% (inactive). For the same molecule, the differential viability (reversal) in test [6] (H69AR cells + 2 uM doxorubicin) is -3.42% (inactive). For the same molecule, the inhibition in [7] was 1.79% (inactive); in [8], -2.83% (inactive); in test [14], -0.73% (inactive). The growth inhibition in test [9] is 7.44% (inactive); in test [10] it was 15.2% (inactive). The viability increase in test [11] was -0.6% (inactive). Moreover, the RAM network inhibition in [15] was 1.15% (inactive).
Turning to `CCOc1ccc(N(CC(=O)NCc2ccco2)S(=O)(=O)c2ccc(OC)c(OC)c2)cc1`, the viability in test [1] was 79%; in test [3], 79% (inactive); in test [4], 89.3% (inactive); in [5], 83.7% (inactive); in test [6] (setting [16]), 83.2%; in test [6] (setting [17]), 83.7%. Also, the viability in test [12] is 94.7% (inactive); in [13], 90.4% (inactive). Moreover, the Her2 level in test [2] is 85% (inactive). Besides, the differential viability (reversal) in test [6] (H69AR cells + 2 uM doxorubicin) was 0.495% (inactive). Further, the inhibition in test [7] is -3.51% (inactive); in test [8] it was -6.5% (inactive); in test [14], 2.28% (inactive). Besides, the results for the growth inhibition in test [9] and in [10] were -3.81% (inactive) and -16.6% (inactive), respectively. Moreover, in test [11], the viability increase is -4.63% (inactive). In addition, the RAM network inhibition in [15] was 2.74% (inactive).

The values above are taken from PubChem BioAssay.
